Design in all cases: scale not given: direction of the effect not stated beside the values
In assay [1] the target is Protein translocase subunit SecA (Escherichia coli (strain K12)) (UniProt P10408). The experiment in a line: Assay to Identify E. coli SecA ATPase Inhibitors. The class given is functional. The following applies: 30 µM.
Assay [2] concerns the target T1, Ubiquitin-activating enzyme e1, putative (Leishmania donovani (strain BPK282A1)) (UniProt E9BSI1).
T1 sequence (whole entry): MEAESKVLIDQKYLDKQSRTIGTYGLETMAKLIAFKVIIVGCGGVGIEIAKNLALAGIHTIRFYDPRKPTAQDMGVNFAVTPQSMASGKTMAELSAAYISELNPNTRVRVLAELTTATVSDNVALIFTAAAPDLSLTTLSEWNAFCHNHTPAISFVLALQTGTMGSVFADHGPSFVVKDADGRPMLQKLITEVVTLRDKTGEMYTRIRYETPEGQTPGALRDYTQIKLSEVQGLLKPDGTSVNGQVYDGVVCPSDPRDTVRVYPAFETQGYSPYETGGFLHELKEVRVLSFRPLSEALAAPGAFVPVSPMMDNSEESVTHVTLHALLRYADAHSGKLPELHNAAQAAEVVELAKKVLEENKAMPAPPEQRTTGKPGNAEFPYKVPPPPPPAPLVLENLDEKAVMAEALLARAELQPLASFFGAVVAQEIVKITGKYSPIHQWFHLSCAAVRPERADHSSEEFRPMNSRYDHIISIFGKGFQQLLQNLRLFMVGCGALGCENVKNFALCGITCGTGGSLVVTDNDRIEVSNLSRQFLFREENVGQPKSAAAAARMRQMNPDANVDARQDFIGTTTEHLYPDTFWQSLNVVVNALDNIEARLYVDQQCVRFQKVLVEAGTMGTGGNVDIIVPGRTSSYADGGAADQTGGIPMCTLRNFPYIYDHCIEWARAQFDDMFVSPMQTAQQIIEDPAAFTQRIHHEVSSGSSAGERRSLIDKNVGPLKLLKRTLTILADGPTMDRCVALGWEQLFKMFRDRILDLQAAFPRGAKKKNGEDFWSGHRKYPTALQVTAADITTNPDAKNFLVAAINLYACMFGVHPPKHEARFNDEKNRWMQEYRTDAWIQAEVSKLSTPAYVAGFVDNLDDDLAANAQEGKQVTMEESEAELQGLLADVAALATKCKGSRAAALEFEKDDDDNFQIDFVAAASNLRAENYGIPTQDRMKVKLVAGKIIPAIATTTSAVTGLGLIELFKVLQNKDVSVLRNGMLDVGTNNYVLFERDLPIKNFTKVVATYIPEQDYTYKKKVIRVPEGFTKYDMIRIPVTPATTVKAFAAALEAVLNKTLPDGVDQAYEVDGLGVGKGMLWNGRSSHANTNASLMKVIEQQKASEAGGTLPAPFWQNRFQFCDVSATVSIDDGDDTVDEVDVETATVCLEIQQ
The experiment in a line: Leishmania donovani Ubiquitin Activating Enzyme (LdE1). The class given is functional. The conditions noted are these: 30 µM.

Assay [3] concerns the target T2, Aspartate--tRNA(Asp/Asn) ligase (Mycobacterium tuberculosis (strain ATCC 25618 / H37Rv)) (UniProt P9WFW3). Also: in the data most compounds retested in dose-response had high values.
T2 sequence (whole entry): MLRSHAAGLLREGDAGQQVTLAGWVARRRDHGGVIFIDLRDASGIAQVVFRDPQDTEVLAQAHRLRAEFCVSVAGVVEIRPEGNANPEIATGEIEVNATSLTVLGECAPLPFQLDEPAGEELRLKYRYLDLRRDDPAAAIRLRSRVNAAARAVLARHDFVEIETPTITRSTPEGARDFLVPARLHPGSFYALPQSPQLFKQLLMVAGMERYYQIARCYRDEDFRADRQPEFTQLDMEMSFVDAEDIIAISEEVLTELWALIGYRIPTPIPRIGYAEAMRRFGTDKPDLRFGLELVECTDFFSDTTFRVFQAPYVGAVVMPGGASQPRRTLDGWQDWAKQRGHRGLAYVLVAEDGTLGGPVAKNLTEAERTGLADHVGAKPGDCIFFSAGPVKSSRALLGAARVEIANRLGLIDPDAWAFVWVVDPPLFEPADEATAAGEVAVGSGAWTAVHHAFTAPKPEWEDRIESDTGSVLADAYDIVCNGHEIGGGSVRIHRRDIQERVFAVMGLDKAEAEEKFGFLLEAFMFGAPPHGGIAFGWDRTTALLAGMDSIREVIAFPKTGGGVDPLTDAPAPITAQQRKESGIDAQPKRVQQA
Kind of assay: Assay for Asp RNA synthetase-1 from Mycobacterium tuberculosis. It counts as functional. The conditions noted are these: 30 µM.

For assay [4], the target named is AMP-activated protein kinase, AMPK (Homo sapiens) (UniProt P54646+O43741+P54619+Q9UGJ0+Q9Y478+Q13131+Q9UGI9). The experiment in a line: AMP-dependent Kinase enzyme assay. An in vitro enzyme assay that detects ADP turnover that is directly proportional to AMPK activity. This uses naive AMPK that is activated during the assay with MK-8722. The conditions noted are these: 30 µM. The class given is functional.

For assay [5], the target named is Sialic acid-binding Ig-like lectin 9 (Homo sapiens) (UniProt Q9Y336). The experiment in a line: Hs-Siglec9 ALPHAscreen SOP 20170721. The following applies: 10 µM. In general terms: Alpha assays give light when donor and acceptor beads are brought close together.
Sequence of Sialic acid-binding Ig-like lectin 9 (Homo sapiens) (Q9Y336 whole entry): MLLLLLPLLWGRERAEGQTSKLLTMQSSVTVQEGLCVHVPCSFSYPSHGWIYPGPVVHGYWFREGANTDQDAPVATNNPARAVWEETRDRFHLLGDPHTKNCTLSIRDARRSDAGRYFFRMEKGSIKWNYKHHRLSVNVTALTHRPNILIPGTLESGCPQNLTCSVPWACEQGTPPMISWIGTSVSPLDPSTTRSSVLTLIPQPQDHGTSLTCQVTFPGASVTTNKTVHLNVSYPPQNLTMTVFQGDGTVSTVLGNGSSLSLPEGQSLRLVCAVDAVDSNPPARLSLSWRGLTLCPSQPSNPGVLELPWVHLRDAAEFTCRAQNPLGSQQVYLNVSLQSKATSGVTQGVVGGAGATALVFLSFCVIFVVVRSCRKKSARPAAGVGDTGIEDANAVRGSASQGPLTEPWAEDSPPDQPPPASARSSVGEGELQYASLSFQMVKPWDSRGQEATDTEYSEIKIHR
The test system of assay [6] is Trypanosoma cruzi. The experiment in a line: Trypanosoma cruzi phosphomannomutase and mannose-1-phosphate guanylyltransferase assay. It counts as functional. The following applies: 10 µM.
Assay [7] has as its target T3, Arginase-2, mitochondrial (Homo sapiens) (UniProt P78540).
T3 sequence (whole entry): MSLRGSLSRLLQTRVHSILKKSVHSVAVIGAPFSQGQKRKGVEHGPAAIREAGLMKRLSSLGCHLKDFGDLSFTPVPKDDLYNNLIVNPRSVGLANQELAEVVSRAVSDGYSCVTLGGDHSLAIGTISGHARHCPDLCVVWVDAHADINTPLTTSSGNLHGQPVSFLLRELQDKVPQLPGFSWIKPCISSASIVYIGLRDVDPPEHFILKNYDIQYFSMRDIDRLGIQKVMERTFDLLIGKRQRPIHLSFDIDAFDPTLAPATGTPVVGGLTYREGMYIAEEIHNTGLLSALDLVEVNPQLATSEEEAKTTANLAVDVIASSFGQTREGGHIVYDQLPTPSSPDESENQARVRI
Kind of assay: in vitro enzyme assay to detect the production of urea directly proportional to the activity of Arginase II. Also: in the data most compounds retested in dose-response had high values. The class given is functional. The following applies: 33.3 µM.

For assay [8], the target named is T4, Proteasome subunit beta (Trypanosoma cruzi) (UniProt O96673).
T4 sequence (whole entry): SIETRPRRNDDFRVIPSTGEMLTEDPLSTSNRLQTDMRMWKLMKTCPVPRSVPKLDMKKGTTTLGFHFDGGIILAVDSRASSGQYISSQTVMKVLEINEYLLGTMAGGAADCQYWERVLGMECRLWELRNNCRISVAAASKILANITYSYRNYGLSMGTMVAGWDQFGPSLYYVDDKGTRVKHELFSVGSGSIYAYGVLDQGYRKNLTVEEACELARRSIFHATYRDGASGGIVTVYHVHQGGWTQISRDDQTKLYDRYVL
Kind of assay: Trypanosoma cruzi proteasome chymotrypsin-like activity (TcProtChymo) assay. Also: in the data most compounds retested in dose-response had high values. It counts as functional. The following applies: 9.37 µM.

The species named for assay [9] is Homo sapiens. The experiment in a line: To identify inhibition of the IFN signalling (Jak-Stat) pathway via expression of an eGFP reporter gene under the control of an IFN-stimulated response element (ISRE) containing MxA promoter. The conditions noted are these: 30 µM. The class given is functional. On the technique in general: Reporter assays use an easily measured gene product as a stand-in for the process of interest.

The target of assay [10] is Shiga toxin 2 (Escherichia coli O157:H7) (UniProt P09385+P09386). The experiment in a line: E. coli 0.157:H7 Shiga Toxin SOP - stx2 screening assay. The following applies: 30 µM. It counts as functional.
Assay [11] has as its target T5, Tyrosyl-tRNA synthetase, putative (Trypanosoma cruzi (strain CL Brener)) (UniProt Q4DSP6).
T5 sequence (whole entry): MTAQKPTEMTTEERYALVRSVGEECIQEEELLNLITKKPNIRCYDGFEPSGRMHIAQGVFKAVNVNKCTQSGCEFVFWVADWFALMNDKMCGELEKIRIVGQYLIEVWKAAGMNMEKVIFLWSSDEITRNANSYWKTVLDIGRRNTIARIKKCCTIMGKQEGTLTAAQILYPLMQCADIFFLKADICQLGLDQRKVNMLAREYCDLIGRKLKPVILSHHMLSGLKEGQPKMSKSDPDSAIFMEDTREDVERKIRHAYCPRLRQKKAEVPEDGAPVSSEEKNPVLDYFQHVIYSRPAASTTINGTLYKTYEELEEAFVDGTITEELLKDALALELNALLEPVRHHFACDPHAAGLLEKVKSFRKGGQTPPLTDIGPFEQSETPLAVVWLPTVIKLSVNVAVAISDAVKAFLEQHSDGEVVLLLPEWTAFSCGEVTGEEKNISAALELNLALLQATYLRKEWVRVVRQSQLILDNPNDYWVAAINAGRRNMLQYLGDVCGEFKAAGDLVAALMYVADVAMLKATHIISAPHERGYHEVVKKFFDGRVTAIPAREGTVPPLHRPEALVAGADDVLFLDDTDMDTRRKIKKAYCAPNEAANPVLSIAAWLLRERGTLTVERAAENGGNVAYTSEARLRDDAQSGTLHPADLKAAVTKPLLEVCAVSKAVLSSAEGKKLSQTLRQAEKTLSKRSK
The experiment in a line: Trypanosoma cruzi tyrosyl tRNA synthetase (TcYRS) _High Tyrosine SOP. Also: in the data most compounds retested in dose-response had high values. It counts as functional. The following applies: 30 µM.

In assay [12] the target is T5, Tyrosyl-tRNA synthetase, putative (Trypanosoma cruzi (strain CL Brener)). The experiment in a line: Trypanosoma cruzi tyrosyl tRNA synthetase (TcYRS) SOP. The class given is functional. The following applies: 30 µM.
The target of assay [13] is Chromo domain-containing protein 1 (Saccharomyces cerevisiae (strain ATCC 204508 / S288c) (Baker's yeast)) (UniProt P32657). Kind of assay: ScCHD-1 Enzyme Inhibition Assay. Also: in the data most compounds retested in dose-response had high values. It counts as functional. The conditions noted are these: 30 µM.
Sequence of Chromo domain-containing protein 1 (Saccharomyces cerevisiae (strain ATCC 204508 / S288c) (Baker's yeast)) (P32657 whole entry, the tested form may be a part): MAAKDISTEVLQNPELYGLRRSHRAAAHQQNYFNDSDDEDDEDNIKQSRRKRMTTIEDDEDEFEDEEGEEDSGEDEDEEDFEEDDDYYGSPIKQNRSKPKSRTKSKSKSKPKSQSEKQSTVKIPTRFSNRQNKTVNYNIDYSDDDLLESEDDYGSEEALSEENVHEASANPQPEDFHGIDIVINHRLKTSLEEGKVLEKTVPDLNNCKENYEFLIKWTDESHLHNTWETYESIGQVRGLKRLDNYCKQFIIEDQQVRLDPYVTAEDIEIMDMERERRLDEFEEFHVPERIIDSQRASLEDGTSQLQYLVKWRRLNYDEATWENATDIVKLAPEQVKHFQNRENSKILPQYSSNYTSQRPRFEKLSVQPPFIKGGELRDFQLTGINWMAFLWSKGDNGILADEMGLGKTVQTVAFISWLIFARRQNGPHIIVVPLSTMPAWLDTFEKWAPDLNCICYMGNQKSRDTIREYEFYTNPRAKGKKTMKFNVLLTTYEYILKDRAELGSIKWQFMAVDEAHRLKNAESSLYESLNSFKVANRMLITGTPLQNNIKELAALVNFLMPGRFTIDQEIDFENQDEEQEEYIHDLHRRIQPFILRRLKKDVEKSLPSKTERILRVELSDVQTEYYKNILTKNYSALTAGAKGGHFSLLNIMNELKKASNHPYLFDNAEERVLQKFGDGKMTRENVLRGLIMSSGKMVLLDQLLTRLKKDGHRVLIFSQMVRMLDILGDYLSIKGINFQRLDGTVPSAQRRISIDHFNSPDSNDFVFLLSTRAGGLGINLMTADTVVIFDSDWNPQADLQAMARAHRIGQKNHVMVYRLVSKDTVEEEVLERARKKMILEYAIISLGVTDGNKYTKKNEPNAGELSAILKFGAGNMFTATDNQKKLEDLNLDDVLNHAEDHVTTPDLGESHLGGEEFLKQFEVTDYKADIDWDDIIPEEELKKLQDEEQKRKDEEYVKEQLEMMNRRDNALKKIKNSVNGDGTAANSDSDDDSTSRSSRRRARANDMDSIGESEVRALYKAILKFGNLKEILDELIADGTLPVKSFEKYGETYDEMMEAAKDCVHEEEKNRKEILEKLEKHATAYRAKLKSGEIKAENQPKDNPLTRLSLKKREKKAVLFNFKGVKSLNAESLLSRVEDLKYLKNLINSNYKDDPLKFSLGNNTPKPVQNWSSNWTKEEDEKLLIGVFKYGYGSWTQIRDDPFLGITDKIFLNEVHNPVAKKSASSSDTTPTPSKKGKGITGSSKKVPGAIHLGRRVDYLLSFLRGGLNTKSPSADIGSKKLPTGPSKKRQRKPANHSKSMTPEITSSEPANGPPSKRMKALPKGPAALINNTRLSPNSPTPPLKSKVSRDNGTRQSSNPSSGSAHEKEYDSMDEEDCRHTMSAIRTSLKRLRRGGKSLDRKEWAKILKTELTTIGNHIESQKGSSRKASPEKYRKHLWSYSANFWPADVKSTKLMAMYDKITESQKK

For some of these results: Measured potencies and affinities stand elsewhere.

Sequence of Protein translocase subunit SecA (Escherichia coli (strain K12)) (P10408 whole entry): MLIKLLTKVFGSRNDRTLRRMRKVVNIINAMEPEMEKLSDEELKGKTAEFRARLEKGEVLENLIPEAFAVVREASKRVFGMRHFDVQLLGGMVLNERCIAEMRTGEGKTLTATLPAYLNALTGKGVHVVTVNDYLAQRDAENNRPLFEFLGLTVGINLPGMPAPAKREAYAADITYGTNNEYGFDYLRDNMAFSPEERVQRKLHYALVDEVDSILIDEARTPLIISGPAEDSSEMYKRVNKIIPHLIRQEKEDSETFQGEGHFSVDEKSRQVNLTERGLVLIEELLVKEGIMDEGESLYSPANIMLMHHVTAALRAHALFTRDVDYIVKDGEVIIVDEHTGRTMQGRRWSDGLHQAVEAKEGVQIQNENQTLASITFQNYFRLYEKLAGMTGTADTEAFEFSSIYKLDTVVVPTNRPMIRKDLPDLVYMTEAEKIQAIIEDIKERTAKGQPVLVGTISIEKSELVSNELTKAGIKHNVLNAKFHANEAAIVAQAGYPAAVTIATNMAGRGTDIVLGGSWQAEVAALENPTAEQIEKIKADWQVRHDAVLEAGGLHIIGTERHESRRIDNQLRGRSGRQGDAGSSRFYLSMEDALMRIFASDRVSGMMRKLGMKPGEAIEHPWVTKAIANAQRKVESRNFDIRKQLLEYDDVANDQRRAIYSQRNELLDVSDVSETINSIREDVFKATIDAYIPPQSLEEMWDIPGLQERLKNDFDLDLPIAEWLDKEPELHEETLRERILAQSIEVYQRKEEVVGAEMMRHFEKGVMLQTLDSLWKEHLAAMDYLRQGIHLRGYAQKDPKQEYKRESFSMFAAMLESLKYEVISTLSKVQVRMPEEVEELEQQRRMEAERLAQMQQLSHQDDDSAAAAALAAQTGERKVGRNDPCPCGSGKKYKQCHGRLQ

Take `O=C(c1cscn1)N1CCN2C[C@H](OCc3cccnc3)C[C@H]2C1`: the Percent Effect in [1] was 4.53%; in assay [2], 16%; in [3], 2.54%; in assay [4], 2.68%; in assay [5] it was -10.9%; in [6] it was -9.05%. In addition, the Percent Effect is 6.76% in [7]; 12.1% in assay [8]; 0.411% in assay [9]; -22.2% in assay [10]; 5.32% in assay [11]; 3.85% in assay [12]. For the same molecule, in [13], the Percent Effect worked out at 1.28%.
For the molecule `O=C(N[C@H]1CN[C@H]2CCCO[C@H]21)c1ccno1`, the Percent Effect in assay [1] is -2.91%; in assay [2], 2.74%; in assay [3], 0.661%; in assay [4], -1.51%; in assay [5] it was 4.01%; in assay [6], 4.76%. Further, the Percent Effect was -2.4% in [7]; 6.76% in [8]; -9.47% in assay [9]; 2.67% in [10]; 4.17% in assay [11]; 6.17% in [12]. The Percent Effect in assay [13] is 2.08%.
Regarding `Cc1ncsc1CN1CC[C@H]2C[C@H](c3ccncn3)O[C@@H]2C1`, the Percent Effect in assay [1] was 1.18%; in [2], 10.4%; in [3], 1.35%; in [4] it was 2.98%; in [5], -6.01%; in [6], -9.57%. In addition, the Percent Effect in assay [7] stood at 0.645%; in assay [8], 9.4%; in [9], 24.2%; in [10], 0.203%; in [11], 1.06%; in assay [12], 6.41%. In addition, the Percent Effect in [13] was -5.8%.
Turning to `Cc1nnc(N2CCCC3(CN(Cc4ccncc4)CCO3)C2)o1` (configuration not stated), the Percent Effect is 3.96% in assay [1]; 5.48% in assay [2]; -2.96% in assay [3]; 0.217% in [4]; 8.21% in [5]; -4.76% in [6]. For the same molecule, the Percent Effect in [7] was -2%; in assay [8], 20.3%; in assay [9] it was 6.92%; in assay [10], -16.9%; in [11], 4.17%; in [12], 16.1%. Also, the Percent Effect in assay [13] is 0.771%.

(Values after ChEMBL document CHEMBL3988442, “University of Dundee, Small-Polar-MMV Screening Library” (2021).)
